# Measured values reported in PubChem BioAssay (NCI).
# This is part of a sample that, as a whole, favours compounds with a hit. Of some 83,000 tested, about 20% had one in any assay.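 Plates (96-well) were seeded with cells, treated with compound at one concentration, and incubated for 48 hours before percent growth was determined.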 Values without a mark were called inactive. Calls of active or inactive are those of the source. The calls were made as follows: active = growth percent below 10; inactive = the rest.
# Legend:
# Experiment in all cases: NCI-60 one-dose screen, 48 h (100 = growth as untreated, 0 = no growth, -100 = all killed)
# Settings in all cases: 10 µM unless noted
# NCI-H23 lung = test system: NCI-H23 lung
# NCI-H226 lung = test system: NCI-H226 lung
# NCI-H322M lung = test system: NCI-H322M lung
# HOP-62 NSCLC = test system: HOP-62 NSCLC
# NCI-H460 lung = test system: NCI-H460 lung
# HOP-92 NSCLC = test system: HOP-92 NSCLC
# NCI-H522 lung = test system: NCI-H522 lung
# A549/ATCC NSCLC = test system: A549/ATCC NSCLC
# 786-0 renal = test system: 786-0 renal
# COLO 205 colon = test system: COLO 205 colon
# DU-145 prostate = test system: DU-145 prostate
# K-562 leukemia = test system: K-562 leukemia
# MALME-3M melanoma = test system: MALME-3M melanoma
# MDA-MB-231 breast = test system: MDA-MB-231 breast
# RXF 393 renal = test system: RXF 393 renal
# SF-268 CNS = test system: SF-268 CNS
# SF-295 CNS = test system: SF-295 CNS
# SF-539 CNS = test system: SF-539 CNS
# UACC-257 melanoma = test system: UACC-257 melanoma
# M14 melanoma = test system: M14 melanoma
SMILES,growth (NCI-H23 lung),growth (NCI-H226 lung),growth (NCI-H322M lung),growth (HOP-62 NSCLC),growth (NCI-H460 lung),growth (HOP-92 NSCLC),growth (NCI-H522 lung),growth (A549/ATCC NSCLC),growth (786-0 renal),growth (COLO 205 colon),growth (DU-145 prostate),growth (K-562 leukemia),growth (MALME-3M melanoma),growth (MDA-MB-231 breast),growth (RXF 393 renal),growth (SF-268 CNS),growth (SF-295 CNS),growth (SF-539 CNS),growth (UACC-257 melanoma),growth (M14 melanoma)
COC(=O)[C@H](Cc1ccccc1)NC(=O)c1csc([C@@H](C[C@H](C(C)C)N(C)C(=O)[C@@H](NC(=O)[C@H]2CCCCN2C)C2CC2)OC(C)=O)n1,23.9%,27.7%,46.1%,-2.57% (active),1.93% (active),-3.94% (active),-28.7% (active),14.2%,11.7%,-66.6% (active),6.13% (active),3.82% (active),67.8%,-1.7% (active),75.8%,19.2%,3.79% (active),-14.4% (active),54.2%,-5.77% (active)
CC1=C(CN)C2=C(C)C3(CC3)[C@@](C)(O)C(=O)C2=C1,68.2%,91.8%,91.6%,88.2%,66.1%,115%,87.9%,93.5%,99%,85.1%,48.5%,111%,96.2%,95.2%,91.6%,72.1%,78.9%,94.8%,87.2%,96.1%
CCN1C(=O)C(=C/C=C/c2ccccc2)C(=O)N(CC)C1=O,95.5%,94.5%,104%,97.8%,77.8%,116%,73.3%,101%,106%,93.8%,76.4%,79.4%,82.5%,86.4%,109%,72.5%,105%,109%,93.9%,82.5%
N/C(=N\N=C\c1ccc(-c2ccccc2)cc1)N[N+](=O)[O-],41%,73.6%,52.7%,38.2%,16.4%,51.6%,18.2%,38.4%,40.6%,24.9%,33.4%,14.9%,43.7%,66.5%,-4.68% (active),49.1%,7.55% (active),9.43% (active),65.3%,25.8%
CN(C)CCCOc1ccc2c(c1)c(C(=O)C(=O)NCCO)cn2Cc1ccccc1,95.6%,103%,105%,100%,105%,92.1%,99%,105%,93.3%,107%,106%,106%,97.1%,104%,89.1%,97.7%,103%,103%,102%,101%
CC[C@H](C)[C@H](NC(=O)c1ccccn1)C(=O)N(C)[C@H](C[C@@H](OC(C)=O)c1nc(C(=O)N[C@@H](Cc2ccccc2)C[C@H](C)C(=O)OC)cs1)C(C)C,28.3%,25.4%,58.2%,26.9%,9.13% (active),91.9%,-33.8% (active),32.2%,30.4%,-21.2% (active),6.32% (active),10.8%,53.8%,15.8%,-11.2% (active),32.3%,7.86% (active),-24% (active),69.8%,4.96% (active)
CCn1cnc2c(Nc3cccc(Cl)c3)nc(N[C@@H]3CCCC[C@@H]3N)nc21,-21.5% (active),10.6%,15.4%,-11.1% (active),1.68% (active),-9.78% (active),-32.4% (active),-7.67% (active),1.83% (active),-67.6% (active),6.73% (active),-2.92% (active),15%,-22.3% (active),-44.5% (active),0.266% (active),9.85% (active),-5.76% (active),14.1%,-45.8% (active)
Fc1ccc(C2=CCNCC2)cc1,50.2%,86.6%,111%,112%,99.5%,119%,63.1%,113%,78.8%,103%,111%,108%,95.5%,80.7%,97.7%,96.8%,77.8%,93.4%,-21.6% (active),98.9%
C[C@]12CCc3sc(NCCc4ccccc4)nc3C1=CC[C@@H]1[C@@H]2CC[C@]2(C)C(=O)CC[C@@H]12,66.6%,84.1%,91.9%,102%,72.8%,66.4%,44.1%,87.8%,4.36% (active),90.6%,33.9%,5.14% (active),73.3%,83.1%,20%,83.9%,68.4%,64.8%,87.4%,85.4%
COc1cc(/C=C/[N+](=O)[O-])cc(OC)c1,-47.3% (active),-31.2% (active),84.6%,35.9%,40.6%,28.9%,-40.1% (active),28.6%,-45.3% (active),-49.4% (active),-63% (active),0.863% (active),24.1%,13.4%,-90% (active),25.7%,46.5%,-72.2% (active),-16.4% (active),-30.1% (active)
COC(=O)CCc1c[nH]c2ccc(N(CCCl)CCCl)cc12,31.1%,79%,95.1%,47.5%,17.4%,84.4%,42.3%,44%,24.8%,68.8%,33.3%,70.7%,71%,121%,46.8%,40.6%,32.9%,23.2%,85.9%,45.4%
CCOP1(=O)CC(C)=C(Cl)C(P(=O)(OCC)OCC)C1 (stereo not given),91.5%,103%,124%,93.9%,112%,89.1%,71.3%,90.4%,115%,94.1%,109%,110%,118%,87.6%,74.5%,107%,103%,113%,76.9%,74.3%
N#C[Se]CCN1C(=O)c2ccccc2C1=O,39.4%,36.3%,24.4%,26.4%,15.8%,-3.49% (active),20.2%,30.6%,52%,61.6%,35.1%,26.1%,17.7%,55.9%,-9.88% (active),20.2%,6.62% (active),33.4%,7.13% (active),25.5%
N#Cc1c(Br)n(C2OC(CO)C(O)C2O)c2ncnc(N)c12 (stereo not given),74.4%,135%,81%,101%,34%,52.7%,60.5%,13.4%,89.1%,18.2%,17.8%,20.8%,108%,97.1%,13.8%,55%,87.5%,102%,80.3%,60%
COc1ccc(S(=O)(=O)Nc2c(/C=C\c3cc(OC)c(OC)c(OC)c3)ccc(OC)c2O)cc1OC,33.2%,29%,44.3%,71.5%,5.24% (active),30.5%,-9.02% (active),20.9%,14%,-39.3% (active),-10.2% (active),17.2%,69.2%,1.41% (active),24.6%,23.7%,12%,-14.6% (active),58.5%,9.05% (active)
